Columns and labels:
Assay in all cases: log2 ratio of Biotin-Ahx-Ub-VS probe labelling (fragment/DMSO); higher = less target engagement (more negative = stronger competition), active = hit call of the paper (q ≤ 0.05, log2 ratio ≤ -1)
Conditions in all cases: compound concentration: 200 uM; treatment time: 3 h
[1] = biological target: T1, USP19 (UniProt O94966)
T1 sequence (whole entry): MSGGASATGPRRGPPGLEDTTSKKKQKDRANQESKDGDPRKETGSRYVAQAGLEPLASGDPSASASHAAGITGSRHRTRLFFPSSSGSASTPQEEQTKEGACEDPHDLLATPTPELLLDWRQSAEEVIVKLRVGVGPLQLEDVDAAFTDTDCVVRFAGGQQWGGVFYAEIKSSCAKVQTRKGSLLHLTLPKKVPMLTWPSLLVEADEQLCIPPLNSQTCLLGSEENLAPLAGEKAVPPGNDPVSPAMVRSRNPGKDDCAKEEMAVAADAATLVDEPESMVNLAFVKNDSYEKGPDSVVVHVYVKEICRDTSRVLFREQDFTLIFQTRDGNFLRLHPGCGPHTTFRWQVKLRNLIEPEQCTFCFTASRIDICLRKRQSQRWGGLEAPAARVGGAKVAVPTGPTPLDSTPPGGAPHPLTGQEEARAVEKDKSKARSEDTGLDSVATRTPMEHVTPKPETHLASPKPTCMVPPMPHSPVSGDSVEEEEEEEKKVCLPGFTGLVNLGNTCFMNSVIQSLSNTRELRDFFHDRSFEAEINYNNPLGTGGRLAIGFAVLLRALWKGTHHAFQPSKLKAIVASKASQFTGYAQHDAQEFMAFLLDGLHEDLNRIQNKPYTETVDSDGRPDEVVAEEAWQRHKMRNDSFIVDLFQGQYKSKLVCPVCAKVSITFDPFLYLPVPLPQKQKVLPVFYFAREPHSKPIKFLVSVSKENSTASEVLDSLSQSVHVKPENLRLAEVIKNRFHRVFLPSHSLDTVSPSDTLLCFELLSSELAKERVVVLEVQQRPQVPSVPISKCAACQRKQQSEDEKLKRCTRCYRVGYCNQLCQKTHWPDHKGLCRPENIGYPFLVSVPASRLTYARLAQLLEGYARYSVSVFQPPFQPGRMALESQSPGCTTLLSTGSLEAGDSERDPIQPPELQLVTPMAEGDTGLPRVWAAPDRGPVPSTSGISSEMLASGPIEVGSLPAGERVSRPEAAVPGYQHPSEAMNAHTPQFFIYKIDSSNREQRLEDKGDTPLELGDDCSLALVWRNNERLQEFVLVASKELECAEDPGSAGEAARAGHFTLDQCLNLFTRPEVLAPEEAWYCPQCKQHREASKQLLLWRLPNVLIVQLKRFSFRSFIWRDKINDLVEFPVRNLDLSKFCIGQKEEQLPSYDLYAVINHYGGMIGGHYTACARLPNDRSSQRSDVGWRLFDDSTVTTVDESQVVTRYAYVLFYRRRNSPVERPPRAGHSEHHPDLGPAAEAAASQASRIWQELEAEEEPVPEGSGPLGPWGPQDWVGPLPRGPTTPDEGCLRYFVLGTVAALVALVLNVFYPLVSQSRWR
Procedure, shortened: (§1)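 Average log2 ratios of fragment over vehicle were obtained by unpaired t-test from global-median-normalised Spectronaut label-free quantities. Proteins with ≥2 unique peptides were included. HEK293T lysate (495 µg per sample) was treated in triplicate with fragment at 200 µM or vehicle for 3 h, then with Biotin-Ahx-Ub-VS at 0.5 µM final for 1 h, and labelled DUBs were NeutrAvidin-enriched and run by diaPASEF LC-MS/MS.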

[2] = biological target: USP24 (UniProt Q9UPU5)
Procedure, shortened: as §1

[3] = biological target: T2, USP25 (UniProt Q9UHP3)
T2 sequence (whole entry): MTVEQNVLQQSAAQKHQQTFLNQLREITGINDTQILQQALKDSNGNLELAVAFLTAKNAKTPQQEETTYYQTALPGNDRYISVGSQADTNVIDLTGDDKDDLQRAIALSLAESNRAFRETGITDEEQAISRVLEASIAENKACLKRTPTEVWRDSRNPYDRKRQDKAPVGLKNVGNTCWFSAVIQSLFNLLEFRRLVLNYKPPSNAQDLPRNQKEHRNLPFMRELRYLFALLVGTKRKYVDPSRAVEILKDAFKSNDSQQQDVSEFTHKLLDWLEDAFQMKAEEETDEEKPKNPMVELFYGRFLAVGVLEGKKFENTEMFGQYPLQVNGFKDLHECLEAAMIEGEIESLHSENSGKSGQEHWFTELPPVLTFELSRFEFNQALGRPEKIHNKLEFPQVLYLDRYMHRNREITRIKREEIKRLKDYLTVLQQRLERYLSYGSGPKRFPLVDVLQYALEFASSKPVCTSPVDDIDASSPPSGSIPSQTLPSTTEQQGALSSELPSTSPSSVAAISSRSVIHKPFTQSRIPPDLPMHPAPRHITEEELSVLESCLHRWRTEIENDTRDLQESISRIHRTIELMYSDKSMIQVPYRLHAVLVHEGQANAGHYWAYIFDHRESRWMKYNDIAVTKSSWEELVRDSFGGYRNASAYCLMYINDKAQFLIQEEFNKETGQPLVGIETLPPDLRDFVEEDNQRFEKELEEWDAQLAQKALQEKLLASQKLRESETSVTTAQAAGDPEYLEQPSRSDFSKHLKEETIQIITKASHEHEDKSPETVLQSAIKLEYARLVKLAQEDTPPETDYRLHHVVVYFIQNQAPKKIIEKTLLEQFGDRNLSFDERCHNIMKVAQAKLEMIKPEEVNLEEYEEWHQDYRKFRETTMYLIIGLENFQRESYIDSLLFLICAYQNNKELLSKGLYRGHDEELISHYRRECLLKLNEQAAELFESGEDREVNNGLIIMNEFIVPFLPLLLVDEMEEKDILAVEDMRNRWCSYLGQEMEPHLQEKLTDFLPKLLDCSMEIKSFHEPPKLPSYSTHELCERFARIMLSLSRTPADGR
Procedure, shortened: as §1

[4] = biological target: T3, USP28 (UniProt Q96RU2)
T3 sequence (whole entry): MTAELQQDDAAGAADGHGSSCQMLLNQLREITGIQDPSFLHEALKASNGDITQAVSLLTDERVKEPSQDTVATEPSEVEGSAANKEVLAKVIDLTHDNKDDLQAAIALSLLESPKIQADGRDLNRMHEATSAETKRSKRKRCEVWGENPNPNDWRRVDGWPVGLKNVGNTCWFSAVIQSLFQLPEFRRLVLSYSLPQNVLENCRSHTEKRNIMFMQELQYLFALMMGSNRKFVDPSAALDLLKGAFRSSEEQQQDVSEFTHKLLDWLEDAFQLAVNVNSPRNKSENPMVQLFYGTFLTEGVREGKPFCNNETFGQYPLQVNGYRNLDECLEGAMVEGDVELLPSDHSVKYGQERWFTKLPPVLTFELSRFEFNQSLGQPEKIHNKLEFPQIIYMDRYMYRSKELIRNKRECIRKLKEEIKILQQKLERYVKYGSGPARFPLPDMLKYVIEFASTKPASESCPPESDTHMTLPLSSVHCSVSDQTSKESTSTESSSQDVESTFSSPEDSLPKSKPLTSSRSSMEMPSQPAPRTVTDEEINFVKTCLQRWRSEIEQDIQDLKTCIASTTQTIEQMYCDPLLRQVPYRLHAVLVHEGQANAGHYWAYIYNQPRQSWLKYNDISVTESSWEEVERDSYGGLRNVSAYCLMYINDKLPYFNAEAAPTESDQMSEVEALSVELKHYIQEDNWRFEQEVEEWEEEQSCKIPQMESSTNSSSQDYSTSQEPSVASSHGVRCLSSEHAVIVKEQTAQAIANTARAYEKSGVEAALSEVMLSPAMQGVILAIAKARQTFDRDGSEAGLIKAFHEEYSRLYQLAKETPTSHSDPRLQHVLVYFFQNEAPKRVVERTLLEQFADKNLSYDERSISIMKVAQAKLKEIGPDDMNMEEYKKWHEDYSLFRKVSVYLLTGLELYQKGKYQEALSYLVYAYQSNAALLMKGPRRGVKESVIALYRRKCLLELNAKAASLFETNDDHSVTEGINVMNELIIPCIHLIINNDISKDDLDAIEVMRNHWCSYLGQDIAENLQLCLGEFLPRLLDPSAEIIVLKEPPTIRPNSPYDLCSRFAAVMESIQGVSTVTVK
Procedure, shortened: as §1

Measured: log2 ratio of Biotin-Ahx-Ub-VS probe labelling

Sequence of USP24 (Q9UPU5 whole entry): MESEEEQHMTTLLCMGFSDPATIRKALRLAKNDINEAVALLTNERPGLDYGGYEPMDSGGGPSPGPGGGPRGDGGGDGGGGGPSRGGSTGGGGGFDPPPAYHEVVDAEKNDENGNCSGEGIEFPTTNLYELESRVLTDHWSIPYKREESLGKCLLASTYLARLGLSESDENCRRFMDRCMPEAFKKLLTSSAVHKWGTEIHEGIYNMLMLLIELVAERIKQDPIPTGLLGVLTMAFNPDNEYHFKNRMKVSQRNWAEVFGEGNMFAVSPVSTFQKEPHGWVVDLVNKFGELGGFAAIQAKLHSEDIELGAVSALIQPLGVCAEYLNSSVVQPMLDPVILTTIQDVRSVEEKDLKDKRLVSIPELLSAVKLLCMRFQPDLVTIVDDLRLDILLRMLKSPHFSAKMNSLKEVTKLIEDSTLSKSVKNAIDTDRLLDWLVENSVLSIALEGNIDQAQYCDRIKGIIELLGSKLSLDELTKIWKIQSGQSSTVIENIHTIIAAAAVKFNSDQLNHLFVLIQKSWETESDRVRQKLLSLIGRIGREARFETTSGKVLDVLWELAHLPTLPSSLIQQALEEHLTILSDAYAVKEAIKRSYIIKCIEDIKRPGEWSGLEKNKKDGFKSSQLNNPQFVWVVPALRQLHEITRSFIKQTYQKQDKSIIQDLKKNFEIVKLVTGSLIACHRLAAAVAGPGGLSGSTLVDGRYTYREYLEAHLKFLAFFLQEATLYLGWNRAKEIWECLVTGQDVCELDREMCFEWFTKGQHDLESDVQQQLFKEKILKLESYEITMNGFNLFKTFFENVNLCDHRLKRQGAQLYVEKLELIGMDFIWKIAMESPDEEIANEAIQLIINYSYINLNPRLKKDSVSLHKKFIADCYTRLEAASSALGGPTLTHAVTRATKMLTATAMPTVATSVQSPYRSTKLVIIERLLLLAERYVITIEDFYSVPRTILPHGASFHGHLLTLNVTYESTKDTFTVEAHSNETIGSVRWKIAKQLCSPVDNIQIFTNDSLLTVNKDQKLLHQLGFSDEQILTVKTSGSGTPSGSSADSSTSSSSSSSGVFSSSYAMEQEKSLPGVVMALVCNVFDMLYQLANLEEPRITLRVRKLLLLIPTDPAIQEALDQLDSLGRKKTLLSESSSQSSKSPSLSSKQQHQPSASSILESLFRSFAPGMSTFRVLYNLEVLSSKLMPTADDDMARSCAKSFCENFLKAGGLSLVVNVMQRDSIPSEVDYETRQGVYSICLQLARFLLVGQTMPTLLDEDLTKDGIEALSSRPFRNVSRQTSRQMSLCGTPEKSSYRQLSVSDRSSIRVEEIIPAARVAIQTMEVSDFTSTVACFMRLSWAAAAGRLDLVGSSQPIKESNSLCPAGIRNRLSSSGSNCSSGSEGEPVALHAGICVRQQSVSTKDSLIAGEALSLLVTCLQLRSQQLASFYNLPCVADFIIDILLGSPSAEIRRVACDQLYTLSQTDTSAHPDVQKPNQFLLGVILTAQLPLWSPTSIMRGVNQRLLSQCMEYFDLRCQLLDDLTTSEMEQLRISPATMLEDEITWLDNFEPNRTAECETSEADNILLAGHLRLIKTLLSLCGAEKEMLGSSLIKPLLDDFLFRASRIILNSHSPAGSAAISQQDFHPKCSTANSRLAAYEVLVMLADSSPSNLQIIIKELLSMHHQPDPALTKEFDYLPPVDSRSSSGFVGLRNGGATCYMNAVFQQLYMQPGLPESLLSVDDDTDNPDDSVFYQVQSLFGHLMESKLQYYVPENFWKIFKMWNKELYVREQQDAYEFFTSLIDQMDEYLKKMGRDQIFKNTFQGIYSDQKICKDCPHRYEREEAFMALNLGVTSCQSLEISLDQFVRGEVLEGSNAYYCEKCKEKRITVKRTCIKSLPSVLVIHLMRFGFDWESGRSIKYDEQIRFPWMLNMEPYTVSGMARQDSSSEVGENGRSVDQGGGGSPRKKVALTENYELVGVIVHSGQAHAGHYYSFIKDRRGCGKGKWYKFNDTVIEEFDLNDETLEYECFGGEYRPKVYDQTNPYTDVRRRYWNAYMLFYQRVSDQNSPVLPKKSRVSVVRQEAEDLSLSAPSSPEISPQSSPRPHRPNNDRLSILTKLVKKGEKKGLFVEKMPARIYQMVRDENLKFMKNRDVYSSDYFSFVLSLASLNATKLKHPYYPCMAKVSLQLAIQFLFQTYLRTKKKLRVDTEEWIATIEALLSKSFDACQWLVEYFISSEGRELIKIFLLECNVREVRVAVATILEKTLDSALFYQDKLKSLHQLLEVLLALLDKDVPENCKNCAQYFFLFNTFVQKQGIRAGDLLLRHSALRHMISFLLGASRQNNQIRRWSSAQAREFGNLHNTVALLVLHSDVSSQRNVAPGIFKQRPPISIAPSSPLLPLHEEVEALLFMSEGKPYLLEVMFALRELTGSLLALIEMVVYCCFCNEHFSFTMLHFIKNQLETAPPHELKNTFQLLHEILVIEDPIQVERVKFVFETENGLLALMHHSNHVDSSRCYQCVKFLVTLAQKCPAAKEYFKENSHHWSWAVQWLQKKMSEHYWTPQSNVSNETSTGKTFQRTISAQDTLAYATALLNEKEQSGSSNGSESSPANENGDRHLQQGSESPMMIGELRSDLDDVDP

CCN(C(=O)CCl)C1CCCCC1
inactive: [1] 0.1 | [2] -0.333 | [3] 0.0335 | [4] -0.0965

From the supplement of paper PMC11732987, “Enantioselective OTUD7B fragment discovery through chemoproteomics screening and high-throughput optimisation” (Communications Chemistry, 2025)
